Molecules are shown by their SMILES. Hit rate of the full screen: of about 410,000 compounds, about 480 (0.12%) were called active. The full list was thinned out, with actives kept by preference. Values without a mark were called inactive. Cut-off read from the data, not from the text of the source: active = activation above about 50%; inconclusive = mostly about 30% to 49%; inactive = weaker than that.

Mucolipin-1 (Homo sapiens), sequence (Q9GZU1 whole entry, looked up, the tested form may be a part): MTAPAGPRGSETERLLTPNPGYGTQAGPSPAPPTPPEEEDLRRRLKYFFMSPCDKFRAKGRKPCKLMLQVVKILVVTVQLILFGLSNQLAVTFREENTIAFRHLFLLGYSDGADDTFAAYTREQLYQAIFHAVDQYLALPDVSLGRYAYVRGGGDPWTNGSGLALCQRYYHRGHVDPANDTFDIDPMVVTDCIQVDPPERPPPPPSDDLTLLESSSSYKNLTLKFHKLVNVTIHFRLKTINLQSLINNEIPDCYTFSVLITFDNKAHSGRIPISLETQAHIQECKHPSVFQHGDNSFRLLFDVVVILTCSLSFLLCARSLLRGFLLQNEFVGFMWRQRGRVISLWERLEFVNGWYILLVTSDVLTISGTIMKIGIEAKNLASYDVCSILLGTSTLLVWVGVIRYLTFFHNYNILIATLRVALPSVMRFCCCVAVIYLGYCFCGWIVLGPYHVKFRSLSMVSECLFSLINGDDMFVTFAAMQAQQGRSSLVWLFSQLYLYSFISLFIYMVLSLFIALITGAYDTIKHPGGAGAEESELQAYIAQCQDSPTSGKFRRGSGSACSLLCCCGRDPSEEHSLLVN

In the experiment the target is Mucolipin-1 (Homo sapiens) (UniProt Q9GZU1). As to the kind of experiment: qHTS for Agonists of the Human Mucolipin Transient Receptor Potential 1 (TRPML1). Note: 0% is about no effect. The settings on record: TRPML1-expressing cells, Ca2+ dye fluorescence, FDSS; hits give high values. From the text:
Mutations of human Mucolipin transient receptor potential 1 (TRPML1) cause type IV mucolipidosis (ML4), a devastating neurodegenerative disease in young children. […] Currently, there is no treatment for ML4. […] Under physiological conditions, TRPMLs regulate membrane trafficking by transducing information about PI(3,5)P2 levels into changes in juxtaorganellar Ca2+, thereby triggering membrane fusion/fission events in the late endocytic pathways (endolysosomal trafficking). In addition, TRPML1 mediates release of Fe2+ from late endosomes and lysosomes, which is essential for cellular iron metabolism. Thus, impaired ion (Ca2+ and Fe2+) homeostasis underlies lysosomal dysfunction and ML4 phenotypes. In ML4 cells, the problem is twofold. First, defective Ca2+-dependent membrane trafficking due to TRPML1-deficiency causes accumulation of lipids and other bio-materials in the lysosome. The second strike comes from the lysosomal iron overload (due to impairment of TRPML1's Fe2+ conductivity), which converts the accumulated materials into the nondegradable (resistant to lysosomal degradation) lipofuscin (also called aging pigment) in the lysosome. Lipofuscin accumulation dramatically compromises the functions of lysosomes.
Niemann-Pick type C (NPC) disease is another lysosome storage disease (LSD) with severe neurodegeneration during the childhood. Currently, there is no cure for NPC. […] Thus, TRPML1 is likely to be an essential regulator of lysosome ion homeostasis. We specifically hypothesize that stimulating TRPML1's Fe2+/Ca2+ channel activity in the lysosome using synthetic agonists can alleviate neurodegeneration associated with ML4 or NPC.
To this end, a high throughput screen was developed in a miniaturized format to screen against the Molecular Libraries Small Molecule Repository (MLSMR) to find small molecules that act either as inhibitors or agonist against the TRPML1 channel.
NIH Chemical Genomics Center [NCGC]
NIH Molecular Libraries Probe Centers Network [MLPCN]
Assay Submitter (PI): Haoxing Xu, University of Michigan Ann Arbor
TRPML1-DL cells are dissociated from flasks, counted and, brought up to a density of 500,000 cells per mL of media containing a 1X Tet inducer. Using a Multidrop Combi, 3uL of this cell solution is dispensed to each well of a 1536 TC treated, black, clear bottom hi base plate for a final cell density of 1,500 cells per well. The assay plates are incubated overnight (approximately 16 hours) at 37 degrees C and 5% CO2. Using a Multidrop Combi, 2uL of ABD Ca8 no wash dye plus quencher is added to each well. The assay plates incubate at room temperature in the dark for 45-90 minutes. The assay plate is read on the FDSS using the following protocol: 10 second baseline read, 23nL of compounds and controls are added using 1536 pintool, agonist read for 110 seconds, 1 uL EC80 addition (4uM final 54-4 diluted in media), antagonist read for 110 seconds.
(In general: qHTS replaces the single test concentration by a dilution series.)
For the compound `CCOC(=O)c1c(C)oc2ccc(N(C(=O)c3ccncc3)S(=O)(=O)c3ccc(CC)cc3)cc12`, the activation was 0.815%.
The result for `O=S(=O)(Nc1cccc2cccnc12)c1cccc2cccnc12` reads 0.864%; that for `CN(C)c1ccc(/C=C/c2c3ccccc3nc3ccccc23)cc1`, 0.354%; that for `CC(OC(=O)Cc1ccc(F)cc1)C(=O)N1CCc2ccccc21` (stereo not drawn), 1.15%.
With `CCN(CC)c1ccc(/C=C/c2c(C)cnc3ccc(C)cc23)cc1`, the activation is 11.4%.
To `CCC(=O)N(Cc1ccccc1)c1ccccn1` belongs -0.645%; to `COc1ccccc1CN1CCC(CNC(=O)c2cnn(-c3cccc(Cl)c3)c2C2CCN(C(=O)OC(C)(C)C)CC2)CC1`, 1.58%; to `N#Cc1ccc[n+](CC(=O)c2ccc(O)c(O)c2)c1`, 6.5%.
The result for `CCc1ccc(CNCc2c(C(=O)O)n(Cc3ccc(F)cc3Cl)c3cc(OC)ccc23)cc1` reads 0.807%; that for `O=C1O/C(=C\c2ccc(O)cc2)C(O)=C1c1ccc(O)cc1`, -0.353%; that for `Cc1cc(C)c(/C=C2\C(=O)Nc3ccccc32)[nH]1`, 92% (active).
For the compound `CCCS(=O)(=O)Nc1cccc(-c2cn3ccsc3n2)c1`, the activation is -0.225%.
For `CCN(CC)c1ccc2cc(C(N)=O)/c(=N\NC(=O)c3ccncc3)oc2c1`, the activation is 81% (active).
To `O=C(Nc1ccc(Cl)cc1)c1cnn2c1NC(=C1CC1)C=C2C(F)F` belongs -0.513%; to `C=C1C=C(C(F)F)n2ncc(C(=O)NCCc3ccccc3OC)c2N1`, -1.28%.
The result for `CC(C(=O)N1CCc2ccccc21)N(C)CC(=O)Nc1ccc(F)cc1` (stereo not drawn) reads 51.7% (active); that for `Cc1cc(C)cc(NC(c2nnc(-c3cccc(F)c3)o2)c2ccc(F)cc2Cl)c1` (stereo not drawn), 0.152%.
To `COC(=O)C(CC(C)C)NS(=O)(=O)c1cc(Br)ccc1Br` (stereo not drawn) belongs 1.9%.
With `CCn1c2ccccc2c2cc(CN3CCN(Cc4cccc(Cl)c4)CC3)ccc21`, the activation was 1.83%.
Take `CC(=O)N1CCN(CC(c2ccccc2)c2ccccc2)CC1`: the activation is -0.726%.
The result for `COc1cc2[nH]c(C)c(CCN3CCN(c4ccccc4)CC3)c2cc1OC` reads -0.545%; that for `Cc1cccc(N2CCN(C(c3ccccc3)c3nnnn3CC3CCCO3)CC2)c1C` (stereo not drawn), 83.5% (active); that for `CCN(CC)/[N+]([O-])=N/OCOC(=O)Cc1c(C)n(C(=O)c2ccc(Cl)cc2)c2ccc(OC)cc12`, 1.25%.
To `C=CCCN(C(Cc1ccccc1)C(=O)OC)S(=O)(=O)c1cc(Br)ccc1Br` (stereo not drawn) belongs 2.52%.
The result for `Nc1ccccc1N` reads -0.412%.
`CCOc1ccccc1NC(=O)Cn1nnc(C(=O)Nc2ccc(C)c(C)c2)c1N`: the activation is 1.55%.
The result for `CCOC(=O)N1CCC(NC(=O)c2cnn(-c3cccc(C)c3)c2C2CCN(C(=O)OC(C)(C)C)CC2)CC1` reads 0.0606%.
The result for `C=CCNC(=O)c1ccc2nc(-c3ccco3)c(-c3ccco3)nc2c1` reads -0.254%; that for `COc1ccccc1C(c1nnnn1CC1CCCO1)N1CCN(c2ccccc2)CC1` (stereo not drawn), 1.14%; that for `NC(=O)c1ccc(NC(=O)COC(=O)C(Cc2ccccc2)NC(=O)c2ccccc2)cc1` (stereo not drawn), 4.33%.
Turning to `CN(C)c1ccc(NC(=O)CSc2nc(-c3ccco3)cc(C(F)(F)F)n2)cc1`, the activation is 0.776%.
Take `NC(=O)Nc1ccc(/C=C/c2ccnc3ccccc23)cc1`: the activation was -0.0317%.
To `CCN1CCN(c2ncc3c(n2)CC(c2ccccc2O)CC3=O)CC1` (stereo not drawn) belongs -0.182%; to `CN1C(=O)c2cccc3c(N)ccc(c23)C1=O`, 85.5% (active).
The result for `CCCCC(CCCC)c1ccc(C=Nc2ccc(/C=C/c3ccnc4ccccc34)cc2)cc1` reads 5.8%; that for `CN(CC(=O)Nc1ccc(F)cc1)CC(=O)N1CCCCC1`, -0.517%.
The result for `c1ccc(Cn2nnc3c(N4CCCCC4)ncnc32)cc1` reads -0.998%; that for `CN(C)c1ccc(/C=c2\[nH]c(=O)/c(=C/c3ccc(N(C)C)cc3)[nH]c2=O)cc1`, 0.206%; that for `C=COC(=O)N1CCN(/[N+]([O-])=N/Oc2ccc([N+](=O)[O-])cc2[N+](=O)[O-])CC1`, 1.19%.
On to `COc1cc(OC)c(OC)cc1/C=C1\C=Cc2ccccc21`, for which the activation is -0.666%.
In the case of `CN(CCC#N)c1ccc(C=O)cc1`, the activation is -0.222%.
To `Cc1ccc2nc(CNC(=O)c3ccccc3)[nH]c2c1` belongs 2.07%.
The result for `COc1ccccc1NC(=O)CSC1=Nc2ccccc2C2=NC(CC(=O)NCc3cccs3)C(=O)N12` (stereo not drawn) reads 3.51%; that for `CN(C)C1=C2C=CC=CC2/C(=C2/C=Cc3ccccc32)C=C1` (stereo not drawn), -0.475%; that for `OCC(O)C(O)C(O)C(O)C=Nc1ccc(/C=C/c2ccnc3ccccc23)cc1` (stereo not drawn), 6.02%.
To `CCOC(=O)c1c(NC(=O)COc2cc(C)ccc2C(C)C)sc(C)c1C` belongs 1.35%.
For `CC1(C)CC(=O)c2cc(C(=O)NCc3ccccc3)c(=O)[nH]c2C1`, the activation was -0.38%.
On to `CC1(C)C=Cc2c(ccc(C(=O)/C=C/c3ccccc3)c2O)O1`, for which the activation is 19.2%.
For the compound `COc1ccc(Cn2c(=O)n(-c3ccccc3C)c(=O)c3c4c(sc32)CN(C(C)=O)CC4)cc1`, the activation was -0.696%.
To `COc1ccc(CNc2nc(-c3ccc(Cl)cc3)nn2S(=O)(=O)c2ccc(C)cc2)cc1` belongs 3.68%; to `COc1ccc(C2/C=C\CN(C(=O)c3ccc(C)cc3)C(Cc3ccccc3)C(=O)N2Cc2ccc(F)cc2)cc1` (stereo not drawn), 0.118%; to `CN(C)c1ccc(/C=C2\NC(=S)N(Cc3ccccc3)C2=O)cc1`, 66.5% (active).
To `COC(=O)C1=C(c2ccccc2)c2ccccc2S(=O)(=O)N1CC(=O)Nc1ccccc1C(F)(F)F` belongs 1.11%; to `CN(C)c1cccc2ccccc12`, -0.266%; to `NC(=O)c1ccc(NC(=O)COC(=O)c2c3c(nc4ccccc24)/C(=C\c2ccc4c(c2)OCO4)CCC3)cc1`, 96% (active).
The result for `CCOC(=O)c1ccc(NC(=O)CC2C(=O)N(c3ccccc3)C(=O)N2Cc2cccs2)cc1` (stereo not drawn) reads 0.378%.
Turning to `CC1=C(c2ccc(F)cc2)S(=O)(=O)N=C1N1CCC(C(=O)NCCc2ccccc2C)CC1`, the activation is 2.54%.
Consider `COc1ccc(NC(=O)C2CCCN(S(=O)(=O)c3cccc4nonc34)C2)cc1Cl` (stereo not drawn), for which the activation is 0.791%.
The result for `O=C(Nc1cccc2cccnc12)C(F)(F)F` reads 1.01%; that for `CCN1CCN(c2ccc(/C=C/c3ccnc4ccccc34)cc2)CC1`, 5.01%.
As for `Cc1ccc(-c2nc(=N)sn2Cc2ccccc2)cc1`, the activation is 0.856%.
Take `C/C(=N\NC(N)=S)c1ccncc1`: the activation was 0%.
To `Cc1cc[n+](C2CCCCC2)cc1` belongs 3.69%.
To `Cn1nnnc1SCC(=O)N1CCN(C(c2ccccc2)c2ccccc2)CC1` belongs 2%; to `CN(N=O)c1ccc(C=C2c3ccccc3-c3ccccc32)cc1`, -0.127%.
To `COc1ccc(C(=O)c2oc3ccccc3c2NC(=O)COc2cccc(C)c2)cc1` belongs -0.131%; to `COc1cc(OC)c(NC(=O)Cc2ccc(-n3c(C)nc4cccnc43)cc2)cc1Cl`, 2.46%; to `O=C(/C=C(O)/C=C/c1ccc(O)cc1)/C=C/c1ccc(O)cc1`, 80.8% (active).
For the compound `COc1ccc(-c2ccc(C3C4C=CCCC4(C)C(=O)N3Cc3ccccc3)c(F)c2)cc1OC` (stereo not drawn), the activation is 0.474%.
Consider `CCCOc1ccc(C2c3c(-c4ccccc4O)n[nH]c3C(=O)N2Cc2cccnc2)cc1` (stereo not drawn), for which the activation was 1.02%.
With `O=C(Cc1ccc(Cl)cc1)Nc1ccc2nn(-c3ccc(Cl)cc3)nc2c1`, the activation is -0.688%.
Consider `COc1cc2nc(Cl)nc(NC3CC3)c2cc1OC`, for which the activation is -0.998%.
To `CCN(CC)c1ccc(C2C(C(N)=O)=C(C)Nc3nc(SCc4ccccc4)nn32)cc1` (stereo not drawn) belongs -0.404%; to `COc1ccc(Cc2nc3ccc(C(=O)NCc4ccccc4Cl)cc3o2)cc1`, 0.91%.
To `CC(C)(C)OC(=O)N1CCC(c2c(C(=O)N3CCN(c4cccc(Cl)c4)CC3)cnn2-c2cccc(Cl)c2)CC1` belongs 69.8% (active).
The result for `S=c1[nH]c(=S)c2n[nH]nc2[nH]1` reads 0%.
`Cc1ccc(-c2nnc3ccc(SCC(N)=O)nn23)cc1`: the activation is -0.578%.
To `COc1cc(NS(=O)(=O)c2cccs2)cc(OC)c1` belongs -1.48%; to `CC(C)(C(=O)NO)c1ccccc1`, -0.108%.
To `O=C(COC(=O)c1ccccc1OCCOc1ccccc1)Nc1cccc(Br)c1` belongs -1.41%; to `COc1cccc(C(=O)Nc2ccc(-c3cc(C(F)(F)F)nn3-c3ccccc3)cc2)c1`, 3.44%; to `COc1cc([N+](=O)[O-])ccc1NC(=S)N1CCN(c2ccccn2)CC1`, 0.452%.
On to `Cc1cccc(N2CCN(C(c3ccc(N(C)C)cc3)c3nnnn3C(C)(C)C)CC2)c1C` (stereo not drawn), for which the activation was -0.374%.
As for `O=C1CCC[C@@H]2C[C@@]3(C[C@@H]4CCN1[C@H]24)Nc1ccccc1NC3=NCc1ccccc1`, the activation is 0.0295%.
To `CCCCSc1ncnc2c1sc1nc(N3CCOCC3)c3c(c12)CCCC3` belongs 0.201%; to `CCOc1ccc(/C=C(\C#N)c2nc3ccccc3c(=O)[nH]2)cc1OC`, 1.09%.
The result for `CCN1/C(=C/c2ccc3ccc(C)cc3[n+]2CC)Sc2ccccc21` reads 70.1% (active).
The result for `CN(C)c1ccc(/C=C2\C=Cc3ccccc32)cc1Br` reads 0.0951%.

(Values after PubChem BioAssay AID624414 (National Center for Advancing Translational Sciences (NCATS), 2012).)
